Bioassay records deposited in PubChem by several laboratories.
GC-A act: GC-A (human) enzyme activation; HEK293 GC-A cells, cGMP TR-FRET, EC30 ANP; 0% at EC30 ANP, 100% saturating ANP; hit rate 0.14% among 370,000; P16066; activation, % at 10 µM; in the data active = activation above about 40%
Target sequence (P16066 whole entry, looked up): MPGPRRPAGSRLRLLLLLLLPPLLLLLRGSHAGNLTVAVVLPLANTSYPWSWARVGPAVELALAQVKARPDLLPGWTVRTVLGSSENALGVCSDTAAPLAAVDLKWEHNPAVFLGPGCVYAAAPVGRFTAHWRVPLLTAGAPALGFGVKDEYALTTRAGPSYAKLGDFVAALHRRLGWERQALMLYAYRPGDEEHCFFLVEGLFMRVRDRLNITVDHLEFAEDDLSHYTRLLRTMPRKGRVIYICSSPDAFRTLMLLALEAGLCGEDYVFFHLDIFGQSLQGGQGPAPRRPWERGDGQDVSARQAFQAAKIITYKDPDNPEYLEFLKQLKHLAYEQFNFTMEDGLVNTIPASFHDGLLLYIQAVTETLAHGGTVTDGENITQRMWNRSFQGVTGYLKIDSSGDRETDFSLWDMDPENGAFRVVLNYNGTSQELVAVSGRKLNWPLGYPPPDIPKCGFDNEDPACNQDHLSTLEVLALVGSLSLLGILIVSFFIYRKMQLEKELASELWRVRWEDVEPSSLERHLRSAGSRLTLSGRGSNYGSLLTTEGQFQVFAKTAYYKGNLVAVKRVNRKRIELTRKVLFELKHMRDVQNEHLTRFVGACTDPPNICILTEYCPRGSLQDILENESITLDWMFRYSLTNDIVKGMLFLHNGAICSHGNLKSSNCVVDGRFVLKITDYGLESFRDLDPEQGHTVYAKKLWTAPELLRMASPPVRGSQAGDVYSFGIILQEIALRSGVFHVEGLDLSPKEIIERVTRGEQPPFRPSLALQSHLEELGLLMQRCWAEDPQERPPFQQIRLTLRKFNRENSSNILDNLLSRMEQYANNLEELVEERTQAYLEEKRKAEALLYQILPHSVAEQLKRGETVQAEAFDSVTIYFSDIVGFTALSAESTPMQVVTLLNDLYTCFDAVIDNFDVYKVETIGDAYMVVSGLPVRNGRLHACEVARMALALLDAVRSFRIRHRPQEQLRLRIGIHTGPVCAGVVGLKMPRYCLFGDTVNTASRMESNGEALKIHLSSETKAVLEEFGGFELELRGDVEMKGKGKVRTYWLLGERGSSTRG
Dyrk1A ADPGlo: inhibitors of rat Dyrk1A kinase. ADP-Glo luminescence, NFATc1 peptide. inhibition, % at 12.5 µM. hit rate 0.43% among 310,000. AID 504441; in the data active = inhibition above about 50%;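 also: plate controls were vehicle with enzyme for no effect and no enzyme for full effect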
HSF1 inhib: HSF1 inhibition; NIH3T3-HGL HSE-luciferase, MG132-induced, luminescence 8 h; active compounds read low; activity change, negative = inhibition, % at 7.5 µM (by protocol); hit rate 0.77% among 300,000; AID 2098;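 active = more than half of replicate wells show activity change below -50%, luminescence cut by over half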;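 also: luciferase reports HSF-1 transcriptional activity via heat shock element; 0% = median of DMSO wells and -100% = zero luminescence signal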
aDG glyco act: increases alpha dystroglycan glycosylation. hit rate 0.22% among 360,000. Pro5-aDG cells, alpha-DG glycosylation AlphaScreen (IIH6); 0% Pro5, 100% B10-LARGE cell signal. activation, % at 10 µM;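 active = activation of at least 8% versus controls, or a plate z-score of at least 8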;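 also: Pro5 are CHO cells carrying HIG-tagged alpha-DG that lacks glycosylation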
GC-B act: GC-B (human) receptor activation | P20594 | HEK293-GC-B cells, CNP EC30, cGMP TR-FRET; 0% at EC30 CNP, 100% saturating CNP | activation, % at 10 µM | hit rate 0.11% among 370,000 | AID 1920062;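 active = activation at 10 µM reaching about 35% in either raw or pattern-adjusted values, limit read from the data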
HSF-1 act: increases HSF-1 driven luciferase reporter signal; NIH3T3-HGL HSF-1 luciferase reporter, MG132, 8 h; 100% = twice DMSO control signal; activation, % at 9 µM; hit rate 1.7% among 300,000; AID 504408;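 active = mean replicate activation of at least 50% with a set share of replicates each reaching 50%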;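 also: 0% = median of the neutral control wells and 100% = twice that signal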
* marks the source's active call; other numbers are inactive results; . = not tested or not shown. A selection: hits, their analogues and other compounds. The true share with any hit is near 2.5%.

SMILES	GC-A act	Dyrk1A ADPGlo	HSF1 inhib	aDG glyco act	GC-B act	HSF-1 act
COCCN(CCOC)c1nc(S(=O)(=O)c2ccc(C)cc2)c(Cl)s1	3	-4	-7	0	-2	-2
Nc1nc(Oc2ccc(F)cc2)c(Br)c(=O)[nH]1	4	6	-64*	0	2	-72
Cc1ccc2[nH]cc(C(=O)CN3CCOCC3)c2c1	3	5	0	0	-2	-7
COc1ccc(CNC(=O)C(c2cccs2)N(Cc2ccco2)C(=O)Cc2cccs2)cc1 (stereo unspecified)	-12	-2	12	0	-2	16
C=CCn1c(SCC(=O)Nc2ccc(O)cc2)nc2sc(C)c(C)c2c1=O	-5	5	.	0	-2	.
O=C(O)CCSc1ncnc2sc(-c3ccccc3)cc12	8	17	-64*	0	-5	-65
O=C(CCl)Nc1sccc1C(=O)c1ccccc1	2	2	43	0	-2	61*
O=C(Oc1ccc2c(c1)OCO2)c1ccc(F)cc1Cl	19	-3	26	0	-3	63*
Cc1cccc(NC(=O)Cn2c(/C=C/c3ccccc3)nc3ccccc32)c1	-2	-10	42	1	-1	55*
O=C(CC1C(=O)CCCC1=O)c1ccccc1	3	1	9	0	6	35
Cc1nc(N2CCN(C(=O)c3ccco3)CC2)c(C#N)c2c1CCCC2	-4	-2	7	0	-4	13
CCCn1c(-c2cccs2)nc2nc3ccccc3nc21	4	1	-3	0	9	12
O=C1CC(/C=C/c2ccc(Cl)cc2)=Nc2ccccc2N1	-2	1	63	0	-8	70*
CCC(C)NC(=O)c1csc2c1CCCCC2 (stereo unspecified)	-1	0	19	0	2	67*
CC(C)(C)c1ccc(OCC(=O)NN2Cc3ccccc3C2=N)cc1	3	4	38	0	-1	92*
COc1ccc(-c2noc(CCC(=O)NCCCN3CCC(Cc4ccccc4)CC3)n2)cc1	-10	-1	-1	5.5*	-18	-8
O=C(COc1ncnc2ccccc12)N1CCOCC1	0	12	-7	0	2	-7
O=C(Cn1ncc(Cl)c(Cl)c1=O)c1ccc(Cl)cc1	70*	4	29	0	22	56*
CCOC(=O)c1c(NC(=O)CSc2nnc(C)c(=O)[nH]2)sc(C)c1C	.	.	3	.	.	6
O=C(O)c1cccc(COc2ccc3c(c2)CCC3)c1	2	-4	-79*	0	-1	-82
COC(=O)C1=CN(Cc2ccc(OC)c(OC)c2)C=C(C(=O)OC)C1c1ccccc1F	-7	-2	-55*	1	3	-61
COc1ccc(NC(=O)c2cc(-c3cc(Cl)ccc3O)n[nH]2)c(OC)c1	7	-4	-81*	0	8	-86
COc1ccc(N=C(NN)c2ccc3ccccc3n2)cc1	-5	28	-61*	0	0	-65
Nc1nc(Br)c2c(F)cccc2c1-c1ccccc1	-4	11	11	0	-5	46
NC(=S)N/N=C/c1ccc(-c2ccccc2)o1	-7	24	2	0	-15	-3
SMILES	GC-A act	Dyrk1A ADPGlo	HSF1 inhib	aDG glyco act	GC-B act	HSF-1 act
O=C(COC(=O)c1cccc(Br)c1)NCCc1ccccc1	1	0	3	0	-3	15
CNC(=S)N/N=C/c1c(Cl)cccc1Cl	4	-1	-59*	0	8	-67
COc1ccc(Cl)cc1NC(=O)c1ccc2c(SCC(=O)O)c3c(nc2c1)CCCC3	-1	2	15	0	-2	29
COc1cc(C(C)=O)ccc1OCc1cn(CC(=O)c2ccc(O)cc2)nn1	-1	9	.	0	-2	.
O=[N+]([O-])c1ccc(Sc2ccccc2)nc1	6	-1	17	0	-1	53*
CCN(CC)C(=O)CN(Cc1ccccc1)S(=O)(=O)c1ccc(F)cc1	3	19	-11	0	2	-33
C/C=C1\COC(C(=O)NCc2cccc(OC)c2OC)(C(F)(F)F)C=C1C=C1CCCCC1 (stereo unspecified)	-3	-2	56	1	2	69*
CCN(CC)S(=O)(=O)c1ccc(C)c(NC(=O)CNCc2ccccc2OC)c1	4	-6	-43	0	2	-57
COc1ccc(/C=C(\C#N)C(=O)OCC(=O)Nc2c(C)cccc2C(C)C)cc1	1	1	0	0	3	8
Cc1ccc(Nc2ncnc3c2oc2ccccc23)cc1	-2	2	36	0	-5	47
COc1ccccc1C(=O)CSc1nnc(-c2ccco2)o1	0	-2	50	0	0	69*
CC(=O)/C(=N\Nc1ccccc1Cl)Sc1cccc2cccnc12	-19	-3	131	1	-8	143*
O=C(O)CCSc1nc2ccccc2s1	0	1	-63*	0	-1	-65
CC(C)CNC(=O)C1CCN(Cc2ccc(OCc3ccccc3)cc2)CC1	0	-3	-61*	1	3	-71
O=C(Nc1ccc(N2CCN(C(=O)c3ccccc3)CC2)cc1)c1ccc([N+](=O)[O-])o1	-3	-1	89	0	1	111*
COc1ccc2c(c1)CCC1C2=NN(/C(C)=C\C(C)=O)C1c1ccc(F)cc1 (stereo unspecified)	-3	4	31	0	-3	40
Cc1ccc(NC(=O)CCN2C(=O)C3CCCCC3C2=O)cc1[N+](=O)[O-] (stereo unspecified)	-1	11	-53*	0	2	-63
CS(=O)c1nc(-c2ccc(Br)cc2)cc(-c2ccccc2)c1C#N (stereo unspecified)	2	-3	40	0	8	56*
COC(=O)C1=C(C)NC(C)=C(C(=O)OC)C1c1ccc(-c2cccc(Cl)c2Cl)o1	-3	2	22	0	-2	53*
CCCn1cnc2c(=S)nc(N)[nH]c21	43*	.	-4	0	44*	-4
COc1ccc(N(CC(=O)N2CCc3ccccc32)S(=O)(=O)c2c(C)noc2C)cc1	-2	-7	34	0	-2	77*
CCN(C(=O)c1cccs1)C1CCS(=O)(=O)C1 (stereo unspecified)	3	-8	2	0	2	3
COc1ccc(-c2[nH]ncc2N=Nc2cc(C)cc(C)c2)cc1	-1	-3	-18	0	55*	-17
